Key:
Assay in all cases: DAPPL (digital affinity profiling via proximity ligation, sequencing); 10 mM Tris-HCl pH 7.5, 50 mM NaCl, 1 mM DTT, 4% glycerol, room temperature, 30 min; GST-TFs on glutathione beads, 16-mer random dsDNA library, 0.1% formaldehyde crosslink after washing; high values mean tight binding
FEV = molecular target: T1, FEV (Homo sapiens, UniProt Q99581 1-238); conditions: protein: recombinant; tags: N-terminal GST; dsDNA, one strand shown
T1 sequence: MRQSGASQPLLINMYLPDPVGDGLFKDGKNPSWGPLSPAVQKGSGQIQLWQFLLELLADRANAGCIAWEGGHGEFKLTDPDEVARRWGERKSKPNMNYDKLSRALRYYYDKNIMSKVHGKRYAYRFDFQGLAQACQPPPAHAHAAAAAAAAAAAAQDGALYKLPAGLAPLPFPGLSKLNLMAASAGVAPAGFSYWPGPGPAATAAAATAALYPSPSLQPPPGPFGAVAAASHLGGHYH
How it was run: (§1)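 Pools of DNA-barcoded human transcription factors, expressed in yeast as GST fusions on glutathione beads and combined with a tag-only sample, were incubated with 200 nmole of a 16-mer random double-stranded DNA library. Incubation took 30 min at room temperature in Tris/NaCl/DTT/glycerol buffer and was followed by washing, 0.1% formaldehyde crosslinking, proximity ligation (BsaI/T4 ligase, 1 h, 37 °C), PCR amplification and sequencing on an Illumina NextSeq500. Binding signal is the ratio of a hexamer's read frequency for a factor to its frequency for the tag-only sample.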

ETV5 = ETV5 (Homo sapiens, UniProt P41161 1-510); conditions: protein: recombinant; tags: N-terminal GST; dsDNA, one strand shown
ETV5, sequence (P41161 whole entry): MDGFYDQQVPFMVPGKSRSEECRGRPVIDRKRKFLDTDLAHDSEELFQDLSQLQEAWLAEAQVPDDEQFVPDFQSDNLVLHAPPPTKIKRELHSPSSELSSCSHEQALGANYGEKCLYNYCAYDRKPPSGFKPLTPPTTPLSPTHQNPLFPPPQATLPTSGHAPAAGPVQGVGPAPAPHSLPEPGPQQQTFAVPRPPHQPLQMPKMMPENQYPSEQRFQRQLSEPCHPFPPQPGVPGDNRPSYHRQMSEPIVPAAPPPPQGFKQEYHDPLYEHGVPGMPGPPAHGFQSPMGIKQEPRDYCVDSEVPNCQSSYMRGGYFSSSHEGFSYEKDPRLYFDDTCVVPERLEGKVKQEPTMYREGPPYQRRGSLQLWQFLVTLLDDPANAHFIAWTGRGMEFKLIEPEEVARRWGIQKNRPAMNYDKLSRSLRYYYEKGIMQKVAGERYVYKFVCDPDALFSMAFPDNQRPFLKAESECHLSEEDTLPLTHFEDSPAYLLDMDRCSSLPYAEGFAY
How it was run: as §1

HSF1 = HSF1 (Homo sapiens, UniProt Q00613 1-529); conditions: protein: recombinant; tags: N-terminal GST; chain copies: 3; dsDNA, one strand shown
HSF1, sequence (Q00613 whole entry): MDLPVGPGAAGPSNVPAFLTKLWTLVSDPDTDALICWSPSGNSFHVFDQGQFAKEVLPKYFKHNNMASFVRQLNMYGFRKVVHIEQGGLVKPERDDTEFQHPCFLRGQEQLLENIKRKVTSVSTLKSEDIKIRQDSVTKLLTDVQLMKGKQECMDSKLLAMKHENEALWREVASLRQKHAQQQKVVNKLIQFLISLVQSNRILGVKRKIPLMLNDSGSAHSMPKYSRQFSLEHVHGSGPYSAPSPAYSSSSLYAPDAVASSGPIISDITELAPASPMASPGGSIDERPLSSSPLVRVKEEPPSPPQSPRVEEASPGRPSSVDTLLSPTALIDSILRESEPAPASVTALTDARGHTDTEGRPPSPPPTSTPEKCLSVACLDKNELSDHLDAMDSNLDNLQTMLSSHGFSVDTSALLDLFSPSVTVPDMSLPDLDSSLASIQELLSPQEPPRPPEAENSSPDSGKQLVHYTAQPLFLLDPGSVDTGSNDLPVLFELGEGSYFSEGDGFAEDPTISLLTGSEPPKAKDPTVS
How it was run: as §1

SPIC = molecular target: T2, SPIC (Homo sapiens, UniProt Q8N5J4 1-248); conditions: protein: recombinant; tags: N-terminal GST; dsDNA, one strand shown
T2 sequence: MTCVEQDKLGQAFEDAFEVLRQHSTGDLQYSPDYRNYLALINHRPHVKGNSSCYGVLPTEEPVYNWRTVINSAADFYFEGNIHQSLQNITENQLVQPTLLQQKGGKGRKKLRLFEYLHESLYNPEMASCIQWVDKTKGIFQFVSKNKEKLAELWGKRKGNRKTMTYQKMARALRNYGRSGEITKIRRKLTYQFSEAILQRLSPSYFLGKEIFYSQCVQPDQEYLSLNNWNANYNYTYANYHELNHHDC
How it was run: as §1

ELF4 = ELF4 (Homo sapiens, UniProt Q99607 1-663); conditions: protein: recombinant; tags: N-terminal GST; dsDNA, one strand shown
ELF4, sequence (Q99607 whole entry): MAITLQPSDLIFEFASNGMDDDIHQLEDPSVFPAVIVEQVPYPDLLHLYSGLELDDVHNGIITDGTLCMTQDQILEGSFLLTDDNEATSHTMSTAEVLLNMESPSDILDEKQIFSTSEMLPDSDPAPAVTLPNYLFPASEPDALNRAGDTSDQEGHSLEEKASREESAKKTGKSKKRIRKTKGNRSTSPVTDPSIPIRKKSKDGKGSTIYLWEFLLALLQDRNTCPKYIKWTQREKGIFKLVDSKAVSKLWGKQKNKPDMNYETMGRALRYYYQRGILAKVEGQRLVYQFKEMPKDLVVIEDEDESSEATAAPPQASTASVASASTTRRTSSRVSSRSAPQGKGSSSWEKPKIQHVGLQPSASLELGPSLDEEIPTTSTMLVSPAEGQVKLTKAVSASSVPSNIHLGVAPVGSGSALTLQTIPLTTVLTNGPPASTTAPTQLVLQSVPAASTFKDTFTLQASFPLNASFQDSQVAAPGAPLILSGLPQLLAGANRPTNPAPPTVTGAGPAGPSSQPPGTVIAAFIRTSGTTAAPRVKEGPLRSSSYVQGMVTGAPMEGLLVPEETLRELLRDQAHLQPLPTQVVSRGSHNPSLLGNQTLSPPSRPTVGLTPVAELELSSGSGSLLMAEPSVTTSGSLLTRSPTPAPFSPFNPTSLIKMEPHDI
How it was run: as §1

ELK4 = molecular target: T3, ELK4 (Homo sapiens, UniProt P28324-2 1-405); conditions: protein: recombinant; tags: N-terminal GST; dsDNA, one strand shown
T3 sequence: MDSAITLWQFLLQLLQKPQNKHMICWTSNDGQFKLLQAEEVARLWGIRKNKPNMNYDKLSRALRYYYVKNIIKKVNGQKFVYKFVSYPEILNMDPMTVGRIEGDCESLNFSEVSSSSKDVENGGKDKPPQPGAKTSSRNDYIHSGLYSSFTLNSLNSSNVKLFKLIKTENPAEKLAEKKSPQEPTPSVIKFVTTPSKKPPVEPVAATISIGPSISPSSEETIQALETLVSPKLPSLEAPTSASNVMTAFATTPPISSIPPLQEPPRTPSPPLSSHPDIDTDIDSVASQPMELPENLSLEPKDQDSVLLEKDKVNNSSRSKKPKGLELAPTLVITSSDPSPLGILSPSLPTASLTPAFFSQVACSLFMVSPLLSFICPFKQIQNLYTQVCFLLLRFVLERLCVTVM
How it was run: as §1

ETV2 = molecular target: T4, ETV2 (Homo sapiens, UniProt O00321 1-342); conditions: protein: recombinant; tags: N-terminal GST; dsDNA, one strand shown
T4 sequence: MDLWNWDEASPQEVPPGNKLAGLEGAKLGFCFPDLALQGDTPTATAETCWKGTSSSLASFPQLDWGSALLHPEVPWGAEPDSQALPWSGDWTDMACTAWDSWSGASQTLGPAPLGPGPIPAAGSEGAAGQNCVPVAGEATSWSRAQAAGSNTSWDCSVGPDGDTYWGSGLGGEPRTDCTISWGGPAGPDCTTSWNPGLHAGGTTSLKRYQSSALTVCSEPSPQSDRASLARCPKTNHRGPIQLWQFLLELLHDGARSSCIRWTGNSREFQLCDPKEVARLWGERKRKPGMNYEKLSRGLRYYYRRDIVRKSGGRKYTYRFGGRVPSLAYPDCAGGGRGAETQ
How it was run: as §1

ELF3 = molecular target: T5, ELF3 (Homo sapiens, UniProt P78545 1-371); conditions: protein: recombinant; tags: N-terminal GST; dsDNA, one strand shown
T5 sequence: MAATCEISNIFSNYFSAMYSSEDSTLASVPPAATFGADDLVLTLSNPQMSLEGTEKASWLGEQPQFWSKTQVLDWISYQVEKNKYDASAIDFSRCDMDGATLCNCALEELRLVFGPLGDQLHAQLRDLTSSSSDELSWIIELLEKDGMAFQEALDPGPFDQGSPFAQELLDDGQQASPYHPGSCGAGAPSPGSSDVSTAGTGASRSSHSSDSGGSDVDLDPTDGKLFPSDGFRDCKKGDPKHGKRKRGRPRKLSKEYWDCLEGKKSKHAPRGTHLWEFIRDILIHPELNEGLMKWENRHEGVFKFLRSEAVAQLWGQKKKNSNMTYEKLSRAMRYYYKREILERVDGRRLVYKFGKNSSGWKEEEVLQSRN
How it was run: as §1

CRX = CRX (Homo sapiens, UniProt O43186 1-299); conditions: protein: recombinant; tags: N-terminal GST; dsDNA, one strand shown
CRX, sequence (O43186 whole entry): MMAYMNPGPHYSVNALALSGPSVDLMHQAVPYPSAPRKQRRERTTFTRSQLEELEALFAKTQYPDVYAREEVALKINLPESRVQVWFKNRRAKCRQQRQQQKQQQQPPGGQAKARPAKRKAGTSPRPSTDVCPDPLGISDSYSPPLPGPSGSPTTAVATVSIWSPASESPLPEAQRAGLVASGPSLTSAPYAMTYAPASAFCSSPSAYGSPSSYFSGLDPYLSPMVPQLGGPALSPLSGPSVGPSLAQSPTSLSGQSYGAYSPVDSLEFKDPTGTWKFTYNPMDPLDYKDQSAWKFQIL
How it was run: as §1

ETV1 = ETV1 (Homo sapiens, UniProt P50549 1-477); conditions: protein: recombinant; tags: N-terminal GST; dsDNA, one strand shown
ETV1, sequence (P50549 whole entry): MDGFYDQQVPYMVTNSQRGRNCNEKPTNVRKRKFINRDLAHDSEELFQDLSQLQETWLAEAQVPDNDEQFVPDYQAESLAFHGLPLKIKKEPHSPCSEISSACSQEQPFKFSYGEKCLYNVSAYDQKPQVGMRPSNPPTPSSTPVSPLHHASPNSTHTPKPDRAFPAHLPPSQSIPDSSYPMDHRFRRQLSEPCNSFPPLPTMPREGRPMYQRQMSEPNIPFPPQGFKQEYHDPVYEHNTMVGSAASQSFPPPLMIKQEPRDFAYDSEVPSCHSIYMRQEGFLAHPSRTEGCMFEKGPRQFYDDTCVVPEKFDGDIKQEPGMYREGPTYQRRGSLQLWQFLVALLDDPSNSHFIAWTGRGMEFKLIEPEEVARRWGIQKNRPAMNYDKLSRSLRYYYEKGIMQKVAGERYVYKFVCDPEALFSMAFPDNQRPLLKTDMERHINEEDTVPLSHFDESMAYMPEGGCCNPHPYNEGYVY
How it was run: as §1

ERF = molecular target: T6, ERF (Homo sapiens, UniProt P50548 1-548); conditions: protein: recombinant; tags: N-terminal GST; dsDNA, one strand shown
T6 sequence: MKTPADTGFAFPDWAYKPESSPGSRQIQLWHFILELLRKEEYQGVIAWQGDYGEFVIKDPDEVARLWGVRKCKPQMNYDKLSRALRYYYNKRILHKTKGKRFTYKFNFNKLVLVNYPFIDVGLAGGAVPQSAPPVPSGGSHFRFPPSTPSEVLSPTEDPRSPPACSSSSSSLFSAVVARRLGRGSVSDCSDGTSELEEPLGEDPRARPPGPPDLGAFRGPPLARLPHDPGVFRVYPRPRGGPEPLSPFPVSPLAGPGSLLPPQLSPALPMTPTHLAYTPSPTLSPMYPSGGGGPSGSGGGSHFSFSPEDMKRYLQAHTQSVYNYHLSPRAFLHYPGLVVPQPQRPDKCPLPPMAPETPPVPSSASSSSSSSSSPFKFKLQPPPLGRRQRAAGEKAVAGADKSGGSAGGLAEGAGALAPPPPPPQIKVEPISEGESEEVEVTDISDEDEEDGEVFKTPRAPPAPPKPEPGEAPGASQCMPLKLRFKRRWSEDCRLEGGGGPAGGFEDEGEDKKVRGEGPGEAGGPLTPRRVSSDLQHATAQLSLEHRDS
How it was run: as §1

ETV3L = molecular target: T7, ETV3L (Homo sapiens, UniProt Q6ZN32 1-361); conditions: protein: recombinant; tags: N-terminal GST; dsDNA, one strand shown
T7 sequence: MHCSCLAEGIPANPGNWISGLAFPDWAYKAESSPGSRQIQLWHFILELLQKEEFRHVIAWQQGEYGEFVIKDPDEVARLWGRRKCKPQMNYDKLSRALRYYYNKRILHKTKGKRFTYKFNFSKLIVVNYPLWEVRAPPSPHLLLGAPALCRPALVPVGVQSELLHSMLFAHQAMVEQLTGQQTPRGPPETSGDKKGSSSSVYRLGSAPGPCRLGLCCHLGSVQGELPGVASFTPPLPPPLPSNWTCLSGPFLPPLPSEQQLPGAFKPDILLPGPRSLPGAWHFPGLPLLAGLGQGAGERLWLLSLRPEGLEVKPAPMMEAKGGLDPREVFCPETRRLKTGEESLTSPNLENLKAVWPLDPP
How it was run: as §1

ETS2 = molecular target: T8, ETS2 (Homo sapiens, UniProt P15036 1-469); conditions: protein: recombinant; tags: N-terminal GST; dsDNA, one strand shown
T8 sequence: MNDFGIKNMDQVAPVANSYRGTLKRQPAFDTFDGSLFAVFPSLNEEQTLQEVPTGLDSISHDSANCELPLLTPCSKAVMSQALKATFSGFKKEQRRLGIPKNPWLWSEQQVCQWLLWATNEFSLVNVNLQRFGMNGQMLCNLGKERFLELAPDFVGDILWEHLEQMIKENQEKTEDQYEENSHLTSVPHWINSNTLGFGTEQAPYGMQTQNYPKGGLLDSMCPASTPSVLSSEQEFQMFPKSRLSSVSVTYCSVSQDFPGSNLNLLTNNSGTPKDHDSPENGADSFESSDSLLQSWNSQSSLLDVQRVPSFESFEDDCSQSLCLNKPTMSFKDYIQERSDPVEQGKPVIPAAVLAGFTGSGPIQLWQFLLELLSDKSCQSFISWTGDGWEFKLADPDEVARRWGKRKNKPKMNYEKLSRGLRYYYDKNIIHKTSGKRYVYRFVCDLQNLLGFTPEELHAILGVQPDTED
How it was run: as §1

SPDEF = molecular target: T9, SPDEF (Homo sapiens, UniProt O95238 1-335); conditions: protein: recombinant; tags: N-terminal GST; dsDNA, one strand shown
T9 sequence: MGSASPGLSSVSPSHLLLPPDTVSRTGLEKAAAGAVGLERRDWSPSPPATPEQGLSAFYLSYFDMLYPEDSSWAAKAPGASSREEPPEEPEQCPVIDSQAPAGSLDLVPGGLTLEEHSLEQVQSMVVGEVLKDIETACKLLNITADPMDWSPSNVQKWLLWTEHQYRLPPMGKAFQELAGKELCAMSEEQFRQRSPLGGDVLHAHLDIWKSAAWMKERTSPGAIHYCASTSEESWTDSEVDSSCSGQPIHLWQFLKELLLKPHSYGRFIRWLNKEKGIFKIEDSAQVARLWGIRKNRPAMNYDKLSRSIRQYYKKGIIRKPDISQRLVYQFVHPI
How it was run: as §1

ETV7 = molecular target: T10, ETV7 (Homo sapiens, UniProt Q9Y603 1-341); conditions: protein: recombinant; tags: N-terminal GST; dsDNA, one strand shown
T10 sequence: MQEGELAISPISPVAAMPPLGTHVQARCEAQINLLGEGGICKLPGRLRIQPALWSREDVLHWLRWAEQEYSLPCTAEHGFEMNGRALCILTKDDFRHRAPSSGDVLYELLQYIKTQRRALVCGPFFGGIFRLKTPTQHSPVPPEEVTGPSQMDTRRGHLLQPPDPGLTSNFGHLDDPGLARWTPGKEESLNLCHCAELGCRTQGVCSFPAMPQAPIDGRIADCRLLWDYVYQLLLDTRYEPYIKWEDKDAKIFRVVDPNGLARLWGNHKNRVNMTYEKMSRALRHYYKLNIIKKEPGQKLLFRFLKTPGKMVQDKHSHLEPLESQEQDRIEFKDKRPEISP
How it was run: as §1

ELF5 = molecular target: T11, ELF5 (Homo sapiens, UniProt Q9UKW6-2 1-255); conditions: protein: recombinant; tags: N-terminal GST; dsDNA, one strand shown
T11 sequence: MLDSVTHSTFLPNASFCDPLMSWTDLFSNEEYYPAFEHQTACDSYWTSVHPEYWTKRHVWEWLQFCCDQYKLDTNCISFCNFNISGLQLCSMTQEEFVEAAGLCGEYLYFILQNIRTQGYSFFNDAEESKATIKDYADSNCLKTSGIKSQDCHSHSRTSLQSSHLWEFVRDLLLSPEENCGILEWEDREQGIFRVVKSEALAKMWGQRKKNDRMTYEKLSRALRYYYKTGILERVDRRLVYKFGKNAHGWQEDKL
How it was run: as §1

ETV3 = molecular target: T12, ETV3 (Homo sapiens, UniProt P41162-2 1-143); conditions: protein: recombinant; tags: N-terminal GST; dsDNA, one strand shown
T12 sequence: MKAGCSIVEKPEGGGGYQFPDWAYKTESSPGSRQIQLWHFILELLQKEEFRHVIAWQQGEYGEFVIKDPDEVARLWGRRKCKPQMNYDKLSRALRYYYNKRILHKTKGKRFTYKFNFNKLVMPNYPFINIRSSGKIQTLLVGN
How it was run: as §1

ETV6 = ETV6 (Homo sapiens, UniProt P41212 1-452); conditions: protein: recombinant; tags: N-terminal GST; dsDNA, one strand shown
ETV6, sequence (P41212 whole entry): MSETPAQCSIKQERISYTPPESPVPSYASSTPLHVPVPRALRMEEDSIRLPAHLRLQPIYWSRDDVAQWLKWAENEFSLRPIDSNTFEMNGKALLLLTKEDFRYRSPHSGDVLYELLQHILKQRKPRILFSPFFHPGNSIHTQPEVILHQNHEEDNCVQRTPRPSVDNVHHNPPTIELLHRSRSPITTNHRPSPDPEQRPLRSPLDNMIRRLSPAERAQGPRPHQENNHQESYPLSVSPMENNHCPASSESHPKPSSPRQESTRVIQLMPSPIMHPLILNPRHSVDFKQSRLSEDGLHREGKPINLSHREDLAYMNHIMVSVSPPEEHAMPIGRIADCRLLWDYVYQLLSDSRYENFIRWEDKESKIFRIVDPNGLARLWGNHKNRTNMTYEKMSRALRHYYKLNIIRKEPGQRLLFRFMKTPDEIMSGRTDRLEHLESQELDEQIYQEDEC
How it was run: as §1

For TTTTAA, the binding signal (FEV) was 1.26 fold enrichment (6-mer frequency, TF over GST control), the binding signal (ETV5) was 1.24 fold enrichment (6-mer frequency, TF over GST control) and the binding signal (HSF1) was 1.59 fold enrichment (6-mer frequency, TF over GST control). The binding signal (SPIC) was 1.15 fold enrichment (6-mer frequency, TF over GST control), the binding signal (ELF4) was 1.28 fold enrichment (6-mer frequency, TF over GST control) and the binding signal (ELK4) was 1.22 fold enrichment (6-mer frequency, TF over GST control). For the same sequence, the binding signal (ETV2) was 1.27 fold enrichment (6-mer frequency, TF over GST control), the binding signal (ELF3) was 1.32 fold enrichment (6-mer frequency, TF over GST control) and the binding signal (CRX) was 2.18 fold enrichment (6-mer frequency, TF over GST control). The binding signal (ETV1) was 1.26 fold enrichment (6-mer frequency, TF over GST control), the binding signal (ERF) was 1.37 fold enrichment (6-mer frequency, TF over GST control) and the binding signal (ETV3L) was 1.28 fold enrichment (6-mer frequency, TF over GST control). The binding signal (ETS2) was 1.28 fold enrichment (6-mer frequency, TF over GST control), the binding signal (SPDEF) was 1.21 fold enrichment (6-mer frequency, TF over GST control) and the binding signal (ETV7) was 1.32 fold enrichment (6-mer frequency, TF over GST control). The binding signal (ELF5) was 1.17 fold enrichment (6-mer frequency, TF over GST control), the binding signal (ETV3) was 1.23 fold enrichment (6-mer frequency, TF over GST control) and the binding signal (ETV6) was 1.27 fold enrichment (6-mer frequency, TF over GST control).

Source: publication PMC7862700, “An all-to-all approach to the identification of sequence-specific readers for epigenetic DNA modifications on cytosine”
